{"source": "PubChem BioAssay", "note": "This is one part of the list. Calls of active or inactive are those of the source. Cut-off read from the data, not from the text of the source: active = inhibition above about 20%; inactive = the rest.", "data": [{"assay": "bacterial growth inhibition – absorbance, high throughput, counter-screen for RecBCD inhibitor project (AID 651983);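 note: E. coli strain V66 grown with compound alone and no phage infection; 0% = bacteria with DMSO vehicle only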", "conditions": "E. coli viability, absorbance (OD) growth; at 11.9 µM; hits give high values", "values": [{"compound": "CCCCC(=O)NC(c1ccc(OC)c(OC)c1)c1ccc2cccnc2c1O", "note": "(configuration not stated)", "inhibition": "17.6% (inactive)"}, {"compound": "CCNC(=S)N(CCc1c(C)[nH]c2ccc(C)cc12)Cc1ccco1", "inhibition": "-0.24% (inactive)"}, {"compound": "CC1(C(=O)NS(=O)(=O)c2ccccc2)CCN1C(=O)C/C=C/c1ccccc1", "note": "(configuration not stated)", "inhibition": "-3.55% (inactive)"}, {"compound": "NC1=NC(=O)C(Cc2cccc(Cl)c2Cl)S1", "note": "(configuration not stated)", "inhibition": "0.21% (inactive)"}, {"compound": "CCn1cc(C(=O)NCCO)c(=O)c2cc(F)c(N3CCN(C)CC3)cc21", "inhibition": "104% (active)"}, {"compound": "CCN1CCN(C(=O)N[C@@H](C(=O)N[C@@H]2C(=O)N3C(C(=O)O)=C(CSc4nnnn4C)CS[C@H]23)c2ccc(O)cc2)C(=O)C1=O", "inhibition": "101% (active)"}, {"compound": "C=CCNC(=O)CSc1nc2sc(C)c(C)c2c(=O)[nH]1", "inhibition": "-0.91% (inactive)"}, {"compound": "S=C(NCC1COc2ccccc2O1)Nc1ccc(Br)cc1", "note": "(configuration not stated)", "inhibition": "5.21% (inactive)"}, {"compound": "CC(=O)NC(c1cccs1)c1cc(Br)c2cccnc2c1O", "note": "(configuration not stated)", "inhibition": "16.4% (inactive)"}, {"compound": "Cc1ccc(NC(=O)Nc2nnc(-c3ccncc3)s2)cc1", "inhibition": "3.97% (inactive)"}, {"compound": "CCN1CCN(c2nc(Nc3cc(OC)ccc3OC)nc(Nc3cc(OC)ccc3OC)n2)CC1", "inhibition": "-0.86% (inactive)"}, {"compound": "C=CCn1c(=O)c(C(=O)NCc2ccc3c(c2)OCO3)c(O)c2ccccc21", "inhibition": "6.78% (inactive)"}, {"compound": "CC(C)(C)C(=O)Nc1c(Br)c(C2CC2)nn1-c1ccccc1", "inhibition": "-0.19% (inactive)"}, {"compound": "O=C1c2ccccc2C2=Nc3ccccc3SC(c3ccccc3F)C12", "note": "(configuration not stated)", "inhibition": "8.52% (inactive)"}, {"compound": "Cc1ccc(-c2cnc(C(O)c3cc(Cl)cc(Cl)c3)[nH]2)cc1", "note": "(configuration not stated)", "inhibition": "16.9% (inactive)"}, {"compound": "CC1=C(C/C=C(\\C)CCCC(C)CCCC(C)CCCC(C)C)C(=O)c2ccccc2C1=O", "note": "(configuration not stated)", "inhibition": "0.53% (inactive)"}, {"compound": "COc1cccc(C(O)c2ncc(-c3ccc4ccccc4c3)[nH]2)c1", "note": "(configuration not stated)", "inhibition": "10.9% (inactive)"}]}]}
